Measurements from PubChem BioAssay AID590 (National Center for Advancing Translational Sciences (NCATS), 2007).
Out of some 59,000 compounds screened, about 6,500 (11%) were called active. Roughly 15% stayed inconclusive and do not appear here. No stated cut-off is given here; in the data, active means max dye-equivalent concentration above about 10 nM; inconclusive means mostly about 1.1 nM to 9.6 nM; inactive means weaker than that. The sample as a whole holds a higher share of actives than the screen did.

Experiment: qHTS Assay for Spectroscopic Profiling in A350 Spectral Region
Conditions: Compound autofluorescence, 340/450 nm, Alexa 350 dye-equivalents; hits give high values

Max dye-equivalent concentration, active:
COc1ccc(-c2cc3ccc(OCc4nn[nH]n4)cc3oc2=O)cc1 11000 nM, Cc1c(C)c2cc3c4c(oc3c(C)c2oc1=O)CCCC4 25 nM, Clc1cccc(-c2nc3nc4ccccc4nc3n2Cc2ccco2)c1 150 nM, CCOC(=O)c1[nH]c2ccc(OC)cc2c1NC(=O)N1CCOCC1 44 nM, Cc1nc2ccccc2cc1O 2500 nM

Max dye-equivalent concentration, inactive:
O=C(CC(NS(=O)(=O)c1ccc(Cl)cc1)c1ccco1)NC1CCCC1 (stereo not given), O=C(NCc1cn2ccsc2n1)Nc1cccc(Cl)c1, Fc1ccc(Cn2nnnc2C(c2cccs2)N2CCCCCC2)cc1 (stereo not given), CCNc1nc(SCCOc2ccccc2)nc(N(C)C)n1, NCC(=O)[C@@H](O)[C@H](O)[C@H](O)CO, COc1ccc(-c2csc(N3CCN(Cc4ccc5c(c4)OCO5)CC3)n2)cc1, CCC1SC2=NCCN2C1(O)c1ccc(Cl)cc1 (stereo not given), Nc1nnnn1/N=C/c1cccs1, CCOc1cccc(NC(=O)CC#N)c1, CCCCC(=O)N1CC2(C)CN(C(=O)CCCC)CC(C)(C1)C2=O, Cc1cc(N2CCN(Cc3ccc4c(c3)OCO4)CC2)n2ncnc2n1, COc1cc([C@H]2c3cc4c(cc3[C@@H](O[C@@H]3O[C@H]5CO[C@@H](C)O[C@]5(O)C[C@H]3O)[C@@H]3COC(=O)[C@H]23)OCO4)cc(OC)c1O, O=C(O)c1ccc(C(=O)O)c2c(C(=O)O)ccc(C(=O)O)c12, O=C(OCc1cc2ccccc2[nH]c1=O)c1cccnc1, CCc1ccc(-c2nnn(Cc3nc4ccccc4s3)n2)cc1, CCOc1ccc(N=NS(=O)(=O)O)cc1, O=C(CN1CCN(c2ccc(F)cc2)CC1)Nc1cccc(C(F)(F)F)c1, O=C(Cn1ccc(=O)[nH]c1=O)Nc1ccc(C(=O)O)c(O)c1, COc1cccc(Cn2c(=O)c(C)nc3cnc(Oc4ccccc4)nc32)c1, COc1cccc(CN2C(=O)CCC2(C)C(=O)NC2CCCCCC2)c1 (stereo not given), COCCNc1ccnc(-c2cccc(NS(C)(=O)=O)c2)n1, c1ccc(CCN2CCN=C2Cc2ccccc2)cc1, COc1ccccc1CNCc1cccs1, O=C(CCC(=O)N1CCN(S(=O)(=O)c2ccccc2)CC1)NC1CCCc2ccccc21 (stereo not given), O=C(c1cc(C(F)(F)F)cc(C(F)(F)F)c1)N1CCC2(CCCN(c3ccccn3)C2)CC1
